# In the supplement of paper PMC10849652:
# Of roughly 8,800 targets only a part is listed; those with a hit were picked by preference. About 0.5% of all pairs of compound and target were hits. Values without a mark were called inactive.
# Key:
# Assay in all cases: log2 fold change, soluble protein after heating vs DMSO (PISA); higher = thermal stabilisation; K562 lysate, 10 uM; active = over 0.2 and 3.5 SD of the protein, either way, in both replicates (recomputed)
# alvocidib = compound: CN1CC[C@H](c2c(O)cc(O)c3c(=O)cc(-c4ccccc4Cl)oc23)[C@H](O)C1 [alvocidib]
# Procedure, shortened: (§1)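 Log-two fold change in thermal stability relative to solvent controls is reported from duplicates. For each sample, crude K562 extract from dounce-homogenised pellets in PBS pH 7.4 with 1 mM MgCl2, at 1 mg/mL protein, was treated with 10 μM compound for 30 min. Aliquots heated for 3 min across 48°C-58°C were pooled, brought to 0.5% NP-40 at 4°C and cleared at 21,000xg for 90 min. The supernatant was quantified by TMTpro 16plex LC-MS/MS with channel sums equalised.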
# Tubastatin A = compound: CN1CCc2c(c3ccccc3n2Cc2ccc(C(=O)NO)cc2)C1 [Tubastatin A]
# Procedure, shortened: as §1
# [1] = compound: CNC(=O)C1=CC=CC=C1NC2=NC(=NC=C2Cl)NC3=C(C=C(C=C3)N4CCOCC4)OC
# Procedure, shortened: as §1
# defactinib = compound: CNC(=O)c1ccc(Nc2ncc(C(F)(F)F)c(NCc3nccnc3N(C)S(C)(=O)=O)n2)cc1 [defactinib]
# Procedure, shortened: as §1
# [2] = compound: CNc1nc(-c2ccc3c(N)n[nH]c3c2)cc(N2C[C@@H](C(=O)NC3CCCCC3)CC[C@H]2C)n1
# Procedure, shortened: as §1
# encorafenib = compound: COC(=O)N[C@@H](C)CNc1nccc(-c2cn(C(C)C)nc2-c2cc(Cl)cc(NS(C)(=O)=O)c2F)n1 [encorafenib]
# Procedure, shortened: as §1
# [3] = compound: COC(=O)[C@H](CCSC)NC(=O)C1=C(C=C(C=C1)NC[C@H](CS)N)C2=CC=CC=C2
# Procedure, shortened: as §1
# alisertib = compound: COc1cc(Nc2ncc3c(n2)-c2ccc(Cl)cc2C(c2c(F)cccc2OC)=NC3)ccc1C(=O)O [alisertib]
# Procedure, shortened: as §1
# [4] = compound: COc1cc2nc(-c3cc(F)ccc3O)nc(N[C@@H]3CNC[C@H]3C(C)(C)O)c2cc1OC
# Procedure, shortened: as §1
# gefitinib = compound: COc1cc2ncnc(Nc3ccc(F)c(Cl)c3)c2cc1OCCCN1CCOCC1 [gefitinib]
# Procedure, shortened: as §1
# lapatinib = compound: CS(=O)(=O)CCNCc1ccc(-c2ccc3ncnc(Nc4ccc(OCc5cccc(F)c5)c(Cl)c4)c3c2)o1 [lapatinib]
# Procedure, shortened: as §1
# pictilisib = compound: CS(=O)(=O)N1CCN(Cc2cc3nc(-c4cccc5[nH]ncc45)nc(N4CCOCC4)c3s2)CC1 [pictilisib]
# Procedure, shortened: as §1
# crizotinib = compound: C[C@@H](Oc1cc(-c2cnn(C3CCNCC3)c2)cnc1N)c1c(Cl)ccc(F)c1Cl [crizotinib]
# Procedure, shortened: as §1
# [5] = compound: C[C@H](C1=CC=C(C=C1)C(=O)NC2=C3C=CNC3=NC=C2)N
# Procedure, shortened: as §1
# duvelisib = compound: C[C@H](Nc1ncnc2nc[nH]c12)c1cc2cccc(Cl)c2c(=O)n1-c1ccccc1 [duvelisib]
# Procedure, shortened: as §1
# gandotinib = compound: Cc1cc(Nc2cc(CN3CCOCC3)c3nc(C)c(Cc4ccc(Cl)cc4F)n3n2)n[nH]1 [gandotinib]
# Procedure, shortened: as §1
# tozasertib = compound: Cc1cc(Nc2cc(N3CCN(C)CC3)nc(Sc3ccc(NC(=O)C4CC4)cc3)n2)n[nH]1 [tozasertib]
# Procedure, shortened: as §1
# doramapimod = compound: Cc1ccc(-n2nc(C(C)(C)C)cc2NC(=O)Nc2ccc(OCCN3CCOCC3)c3ccccc23)cc1 [doramapimod]
# Procedure, shortened: as §1
# bafetinib = compound: Cc1ccc(NC(=O)c2ccc(CN3CC[C@H](N(C)C)C3)c(C(F)(F)F)c2)cc1Nc1nccc(-c2cncnc2)n1 [bafetinib]
# Procedure, shortened: as §1
# [6] = compound: Cc1cccc(CC(=O)N2CCc3c2ccc(-c2cn(C)c4ncnc(N)c24)c3F)n1
# Procedure, shortened: as §1
# Sequence of UniProt O43592 (O43592 whole entry, looked up): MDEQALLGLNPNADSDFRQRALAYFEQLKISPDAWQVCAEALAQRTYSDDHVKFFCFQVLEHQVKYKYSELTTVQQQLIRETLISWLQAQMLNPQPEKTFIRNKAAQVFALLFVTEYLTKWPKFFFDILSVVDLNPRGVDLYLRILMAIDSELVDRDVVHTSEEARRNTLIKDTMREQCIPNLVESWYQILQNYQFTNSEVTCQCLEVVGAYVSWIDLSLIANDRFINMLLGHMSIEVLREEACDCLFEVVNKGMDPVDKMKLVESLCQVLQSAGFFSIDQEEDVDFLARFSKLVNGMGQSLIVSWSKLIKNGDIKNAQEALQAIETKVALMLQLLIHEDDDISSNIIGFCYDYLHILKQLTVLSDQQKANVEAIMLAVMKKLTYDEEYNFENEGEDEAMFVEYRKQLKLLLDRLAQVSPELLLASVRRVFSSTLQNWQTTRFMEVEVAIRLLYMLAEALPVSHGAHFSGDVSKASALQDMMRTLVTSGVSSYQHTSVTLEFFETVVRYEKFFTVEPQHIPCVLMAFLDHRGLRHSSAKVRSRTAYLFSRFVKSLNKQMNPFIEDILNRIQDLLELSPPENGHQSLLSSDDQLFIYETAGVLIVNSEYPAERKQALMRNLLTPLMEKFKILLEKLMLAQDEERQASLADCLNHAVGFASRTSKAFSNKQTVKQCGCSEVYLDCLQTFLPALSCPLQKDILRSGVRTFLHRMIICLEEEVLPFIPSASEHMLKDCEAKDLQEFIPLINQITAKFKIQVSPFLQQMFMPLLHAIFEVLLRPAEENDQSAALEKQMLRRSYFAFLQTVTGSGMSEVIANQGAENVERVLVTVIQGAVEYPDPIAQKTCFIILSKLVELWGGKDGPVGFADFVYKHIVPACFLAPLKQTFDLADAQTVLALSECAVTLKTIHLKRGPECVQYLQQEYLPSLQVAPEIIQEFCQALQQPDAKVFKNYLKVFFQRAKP
# Sequence of UniProt Q96JC1 (Q96JC1 whole entry, looked up): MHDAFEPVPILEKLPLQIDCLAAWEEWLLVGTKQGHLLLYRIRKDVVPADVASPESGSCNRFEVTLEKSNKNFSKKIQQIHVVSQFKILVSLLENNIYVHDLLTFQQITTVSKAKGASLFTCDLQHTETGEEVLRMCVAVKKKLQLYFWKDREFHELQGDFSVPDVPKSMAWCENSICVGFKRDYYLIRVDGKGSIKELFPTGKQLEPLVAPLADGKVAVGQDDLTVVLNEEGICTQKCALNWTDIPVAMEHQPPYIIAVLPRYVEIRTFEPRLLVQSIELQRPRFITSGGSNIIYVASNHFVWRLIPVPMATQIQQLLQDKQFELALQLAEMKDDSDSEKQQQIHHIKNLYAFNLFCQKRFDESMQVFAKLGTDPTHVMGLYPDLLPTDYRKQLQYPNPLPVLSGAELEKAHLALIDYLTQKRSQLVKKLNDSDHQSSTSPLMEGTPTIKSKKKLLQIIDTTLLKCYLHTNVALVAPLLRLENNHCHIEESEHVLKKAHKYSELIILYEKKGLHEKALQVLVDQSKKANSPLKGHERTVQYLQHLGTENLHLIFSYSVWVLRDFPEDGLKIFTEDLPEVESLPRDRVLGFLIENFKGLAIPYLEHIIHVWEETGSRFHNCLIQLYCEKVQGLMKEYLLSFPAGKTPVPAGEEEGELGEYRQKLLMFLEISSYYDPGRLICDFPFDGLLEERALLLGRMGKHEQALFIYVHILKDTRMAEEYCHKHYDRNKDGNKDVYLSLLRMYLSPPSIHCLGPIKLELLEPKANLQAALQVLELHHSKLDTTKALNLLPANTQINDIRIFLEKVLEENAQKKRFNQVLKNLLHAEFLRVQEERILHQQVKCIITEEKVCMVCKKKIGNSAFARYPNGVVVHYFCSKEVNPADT
# Sequence of UniProt Q9H269 (Q9H269 whole entry, looked up): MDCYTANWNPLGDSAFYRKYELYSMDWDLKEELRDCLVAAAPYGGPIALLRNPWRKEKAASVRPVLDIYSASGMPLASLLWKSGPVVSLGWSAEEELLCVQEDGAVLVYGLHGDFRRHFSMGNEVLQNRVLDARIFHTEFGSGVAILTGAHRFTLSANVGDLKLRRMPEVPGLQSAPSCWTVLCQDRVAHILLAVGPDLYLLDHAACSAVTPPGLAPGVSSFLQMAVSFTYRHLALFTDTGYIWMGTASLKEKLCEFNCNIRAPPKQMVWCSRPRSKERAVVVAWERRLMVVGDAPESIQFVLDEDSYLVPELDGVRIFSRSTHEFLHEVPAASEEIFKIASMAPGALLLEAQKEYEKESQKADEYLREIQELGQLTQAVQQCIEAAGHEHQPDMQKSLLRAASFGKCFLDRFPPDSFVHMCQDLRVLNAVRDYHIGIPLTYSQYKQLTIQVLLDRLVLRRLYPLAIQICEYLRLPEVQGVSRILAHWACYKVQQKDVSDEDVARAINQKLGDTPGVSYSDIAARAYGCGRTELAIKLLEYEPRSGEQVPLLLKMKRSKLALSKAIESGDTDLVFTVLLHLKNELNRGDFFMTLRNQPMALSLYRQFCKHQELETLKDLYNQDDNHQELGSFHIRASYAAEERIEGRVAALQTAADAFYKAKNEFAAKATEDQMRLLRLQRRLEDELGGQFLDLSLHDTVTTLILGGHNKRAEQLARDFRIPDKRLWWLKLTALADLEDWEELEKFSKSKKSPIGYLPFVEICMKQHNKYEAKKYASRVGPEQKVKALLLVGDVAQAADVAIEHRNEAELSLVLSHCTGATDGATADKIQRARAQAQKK
# Sequence of UniProt Q08AM6 (Q08AM6 whole entry, looked up): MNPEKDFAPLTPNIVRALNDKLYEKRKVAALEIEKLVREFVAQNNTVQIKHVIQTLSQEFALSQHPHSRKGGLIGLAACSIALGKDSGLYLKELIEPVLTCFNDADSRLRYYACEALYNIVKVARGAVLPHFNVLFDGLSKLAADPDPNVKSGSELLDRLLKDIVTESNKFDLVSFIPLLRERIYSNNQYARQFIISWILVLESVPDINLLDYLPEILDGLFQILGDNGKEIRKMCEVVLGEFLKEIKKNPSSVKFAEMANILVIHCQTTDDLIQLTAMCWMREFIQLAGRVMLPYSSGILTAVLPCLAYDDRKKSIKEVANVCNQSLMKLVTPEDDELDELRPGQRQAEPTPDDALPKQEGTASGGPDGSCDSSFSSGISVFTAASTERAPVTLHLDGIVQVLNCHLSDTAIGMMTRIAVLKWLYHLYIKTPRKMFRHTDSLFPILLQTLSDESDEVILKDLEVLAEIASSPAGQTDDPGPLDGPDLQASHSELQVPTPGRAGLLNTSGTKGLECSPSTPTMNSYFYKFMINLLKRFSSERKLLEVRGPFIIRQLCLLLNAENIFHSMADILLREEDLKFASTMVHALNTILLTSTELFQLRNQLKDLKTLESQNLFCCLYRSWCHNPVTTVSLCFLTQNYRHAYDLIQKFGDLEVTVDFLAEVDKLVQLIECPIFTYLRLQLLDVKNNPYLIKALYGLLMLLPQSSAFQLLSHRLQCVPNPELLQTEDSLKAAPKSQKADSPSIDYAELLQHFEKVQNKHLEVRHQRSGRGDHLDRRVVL
# Sequence of UniProt Q9UK41 (Q9UK41 whole entry, looked up): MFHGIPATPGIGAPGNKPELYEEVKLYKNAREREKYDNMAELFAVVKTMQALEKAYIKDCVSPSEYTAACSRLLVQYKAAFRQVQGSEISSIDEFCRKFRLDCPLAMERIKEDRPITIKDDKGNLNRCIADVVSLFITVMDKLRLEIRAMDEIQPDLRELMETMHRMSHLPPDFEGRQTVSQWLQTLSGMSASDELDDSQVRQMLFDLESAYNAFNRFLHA
# Sequence of UniProt Q9Y4E5 (Q9Y4E5 whole entry, looked up): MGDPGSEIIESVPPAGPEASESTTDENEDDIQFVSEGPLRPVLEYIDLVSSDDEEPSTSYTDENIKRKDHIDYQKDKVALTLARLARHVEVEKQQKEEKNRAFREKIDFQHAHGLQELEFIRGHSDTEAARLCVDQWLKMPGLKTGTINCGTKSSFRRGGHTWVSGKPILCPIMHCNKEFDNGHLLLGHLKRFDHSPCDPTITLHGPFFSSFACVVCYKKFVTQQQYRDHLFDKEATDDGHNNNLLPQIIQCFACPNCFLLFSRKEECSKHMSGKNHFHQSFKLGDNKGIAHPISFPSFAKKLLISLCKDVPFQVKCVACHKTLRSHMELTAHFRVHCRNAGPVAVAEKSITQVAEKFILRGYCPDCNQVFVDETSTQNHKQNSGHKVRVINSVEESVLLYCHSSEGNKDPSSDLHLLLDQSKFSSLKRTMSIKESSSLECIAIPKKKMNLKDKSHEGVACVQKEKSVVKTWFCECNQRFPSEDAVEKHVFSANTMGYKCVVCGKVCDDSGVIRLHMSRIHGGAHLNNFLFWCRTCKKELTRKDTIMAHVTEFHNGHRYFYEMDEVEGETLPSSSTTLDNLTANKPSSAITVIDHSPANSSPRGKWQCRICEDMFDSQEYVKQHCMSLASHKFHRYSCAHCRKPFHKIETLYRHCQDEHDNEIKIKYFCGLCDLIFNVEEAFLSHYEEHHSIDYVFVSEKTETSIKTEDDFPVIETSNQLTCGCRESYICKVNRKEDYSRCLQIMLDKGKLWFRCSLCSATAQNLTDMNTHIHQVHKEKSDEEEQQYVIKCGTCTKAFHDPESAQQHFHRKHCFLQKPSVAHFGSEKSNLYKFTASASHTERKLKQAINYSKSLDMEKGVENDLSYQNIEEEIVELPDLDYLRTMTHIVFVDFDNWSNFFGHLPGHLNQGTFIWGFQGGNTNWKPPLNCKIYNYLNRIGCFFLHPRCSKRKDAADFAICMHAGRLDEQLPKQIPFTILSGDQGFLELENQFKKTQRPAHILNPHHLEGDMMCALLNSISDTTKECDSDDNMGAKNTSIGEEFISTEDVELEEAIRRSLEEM
# Sequence of UniProt Q9NZ43 (Q9NZ43 whole entry, looked up): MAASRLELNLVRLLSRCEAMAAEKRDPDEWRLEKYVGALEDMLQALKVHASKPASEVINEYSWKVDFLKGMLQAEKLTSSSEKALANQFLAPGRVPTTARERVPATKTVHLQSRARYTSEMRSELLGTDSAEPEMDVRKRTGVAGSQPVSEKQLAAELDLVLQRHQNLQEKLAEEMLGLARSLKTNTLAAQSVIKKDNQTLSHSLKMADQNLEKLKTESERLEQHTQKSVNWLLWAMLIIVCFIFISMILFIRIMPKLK
Target,log2 fold change (alvocidib),log2 fold change (Tubastatin A),log2 fold change [1],log2 fold change (defactinib),log2 fold change [2],log2 fold change (encorafenib),log2 fold change [3],log2 fold change (alisertib),log2 fold change [4],log2 fold change (gefitinib),log2 fold change (lapatinib),log2 fold change (pictilisib),log2 fold change (crizotinib),log2 fold change [5],log2 fold change (duvelisib),log2 fold change (gandotinib),log2 fold change (tozasertib),log2 fold change (doramapimod),log2 fold change (bafetinib),log2 fold change [6]
VANGL1 (UniProt Q8TAA9),0.005,0.088,-0.054,0.078,0.054,-0.011,-0.072,-0.023,-0.071,0.011,0.047,-0.071,0.031,0.07,0.099,0.004,0.016,-0.043,0.016,0.084
VPS28 (UniProt Q9UK41),-0.018,-0.034,0,-0.018,-0.078,0.046,0.012,-0.022,0,0.034,0.038,-0.005,0.051,-0.132,-0.032,0.018,-0.03,-0.005,0.034,0.034
WRN (UniProt Q14191),-0.029,-0.071,-0.007,0.023,-0.025,0.016,-0.013,-0.037,0,0.047,-0.008,0.006,-0.031,-0.042,-0.034,-0.008,0.037,0.02,-0.064,0.073
XPOT (UniProt O43592),0.004,-0.133,-0.004,0.011,-0.042,0.005,-0.094,0,0.005,0.01,-0.033,0.013,-0.051,-0.044,0.022,-0.086,-0.007,0,-0.04,0.057
USE1 (UniProt Q9NZ43),0.019,-0.054,-0.002,0.064,0.015,0.067,-0.037,-0.059,0.039,-0.026,-0.035,0.088,-0.057,0.039,-0.056,-0.103,0.011,0.112,-0.019,0.027
WRNIP1 (UniProt Q96S55),0.005,-0.229,0.01,0.01,-0.044,0.024,0.222 (active),-0.022,-0.014,0.033,-0.021,-0.043,0,0.054,0.012,-0.047,0.022,0.001,-0.043,0.045
VAC14 (UniProt Q08AM6),0,-0.036,0.022,0.007,0.005,0.04,-0.051,0.008,0.006,0.003,-0.034,-0.005,-0.047,-0.028,-0.004,-0.069,-0.005,0.037,-0.036,0.067
ZNF451 (UniProt Q9Y4E5),-0.011,-0.121,0.027,0,-0.014,-0.03,0.07,0.008,-0.012,-0.009,-0.044,-0.054,-0.042,-0.053,0.007,-0.069,-0.045,0.052,-0.074,0.003
VPS39 (UniProt Q96JC1),0.268 (active),-0.06,0.036,0.011,0.007,0.043,-0.218,0.041,0.026,-0.041,-0.018,-0.018,-0.066,0.603 (active),0.015,-0.169,0.021,0.015,-0.045,-0.229
WIPI2 (UniProt Q9Y4P8),-0.036,0.005,-0.007,0.036,-0.051,0.029,0.049,-0.033,-0.012,-0.027,0.006,-0.024,-0.02,-0.086,-0.008,0.089,-0.003,0.098,-0.025,0.035
VPS16 (UniProt Q9H269),0.032,-0.082,0.002,-0.006,0,0.049,-0.069,0.031,-0.004,0.013,-0.014,0.005,-0.08,-0.019,0.013,-0.024,0.004,-0.013,-0.051,0.03
VPS54 (UniProt Q9P1Q0),-0.07,0,0.059,-0.07,0.013,-0.001,0.105,-0.024,0.071,0.089,-0.018,0.068,-0.296,-0.263,-0.012,0.399,0.047,0.066,0.431,0.395
ZC3H11A (UniProt O75152),0.098,-0.077,0.076,-0.066,-0.023,0.045,0.078,0.019,0.09,0.034,-0.09,-0.046,-0.071,0.222,0.013,-0.12,0.016,0.013,-0.113,-0.134
ZNHIT6 (UniProt Q9NWK9),0.004,-0.046,0.034,-0.04,0.086,0.037,0.118,-0.021,-0.022,0.008,0.042,0.006,-0.006,0.061,-0.002,0.008,-0.029,-0.024,-0.026,-0.004
ZNF318 (UniProt Q5VUA4),0.033,-0.177,0.034,-0.055,-0.002,0.03,0.117,0.03,0.142,0.025,0.031,0.059,0.023,-0.008,0.046,-0.021,-0.019,-0.01,-0.086,0.112
YES1 (UniProt P07947),-0.065,0.171,-0.003,-0.228,-0.094,-0.009,-0.024,0.049,0.087,-0.13,0,-0.063,-0.128,-0.101,-0.066,0.212,-0.105,-0.005,0.155,0.092
